This excerpt belongs to a sample that is enriched for hits.
FXIa inh mix = inhibitors of human coagulation factor XIa, pooled mixtures; P03951; purified FXIa, fluorogenic substrate; inhibition, % at 5 µM; actives 0.19% (n = 62,000); AID 680;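 note: each value is inhibition by a whole ten-compound pool holding the compound; 0% = enzyme with no mixture and 100% = wells lacking enzyme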
Calb biofilm kill = kills Candida albicans biofilms | C. albicans biofilm + clotrimazole, Alamar Blue | inhibition, % at 6 µM | actives 0.14% (n = 85,000) | AID 834;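 active = inhibition above 20%; inactive = inhibition below 20%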;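 note: preformed 24 hr biofilms exposed to compound for 48 hr; 0% = biofilm without compound and 100% = blank killed by clotrimazole plus chlorhexidine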
D1 allo mod = allosterically modulates the human D1 dopamine receptor; P21728; HEK293 D1, CRE-luciferase, dopamine EC30 potentiation; actives deviate in either direction; B-score at 10 µM; actives 5.9% (n = 58,000); AID 641;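 active = luminescence count or its row- and column-corrected plate score outside the 99.7% band of the plate's sample wells, on either side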
HePTP inh = blocks human HePTP tyrosine phosphatase; P35236; recombinant HePTP phosphatase activity, OD absorbance; inhibition, % at 20 µM; actives 0.64% (n = 110,000); AID 521; in the data active = inhibition above about 50%;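 note: plate controls were vehicle for no effect and reference inhibitor for full effect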
Target sequence (P35236 whole entry, looked up): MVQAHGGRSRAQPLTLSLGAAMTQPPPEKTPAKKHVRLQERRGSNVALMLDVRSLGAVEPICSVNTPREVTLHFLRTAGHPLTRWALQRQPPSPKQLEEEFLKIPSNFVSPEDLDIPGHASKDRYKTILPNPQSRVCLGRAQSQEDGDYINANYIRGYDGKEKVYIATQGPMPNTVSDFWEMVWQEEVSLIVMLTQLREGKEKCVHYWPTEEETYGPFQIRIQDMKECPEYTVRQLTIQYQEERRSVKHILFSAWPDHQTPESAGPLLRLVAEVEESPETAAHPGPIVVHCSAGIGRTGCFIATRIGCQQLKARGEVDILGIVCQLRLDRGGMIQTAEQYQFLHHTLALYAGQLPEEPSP
FXIIa inh mix = factor XIIa (human) inhibition, mixture screen. P00748. purified FXIIa, fluorogenic substrate, pooled mixtures. inhibition, % at 5 µM. actives 0.2% (n = 62,000);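 note: 0% = enzyme without compound and 100% = no enzyme blank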
TNAP act mid DEA = activates human TNAP at intermediate phosphate acceptor concentration. P05186. purified TNAP, CDP-star luminescence, 100 mM DEA, 30 min; stronger effect = higher value; scale: 0 levamisole-inhibited, 1 vehicle-only enzyme. activation factor at 20 µM. 64,000 tested, under 10 active. AID 813;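 active = activation factor of at least 2 at 20 µM, relative to controls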
D1 PAM confirm = confirmation of human D1 dopamine receptor allosteric modulators; shares compounds with D1 allo mod; HEK293 D1 CRE-luciferase, dopamine EC30 potentiation; stronger effect = higher value; luminescence at 10 µM; actives 88% (n = 2,200);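 active = luminescence in either of two replicates above the same-plate mean plus 3 SD of the low-dose dopamine control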
D1 ag no DA = D1 (human) signaling in absence of dopamine. shares compounds with D1 allo mod. HEK293 D1 CRE-luciferase, luminescence, no dopamine; stronger effect = higher value. luminescence at 10 µM. actives 0.8% (n = 1,900); in the data active = luminescence above about 3900
Isoprot counter = alters isoproterenol CRE-luciferase response in HEK293 cells. shares compounds with D1 allo mod. HEK293 D1 CRE-luciferase, isoproterenol EC30 counter-screen; stronger effect = higher value. luminescence at 10 µM. actives 63% (n = 2,200);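 active = luminescence in either replicate above plate mean of wells with a partly effective reference agonist dose plus 3 SD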;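 note: isoproterenol raises cAMP through native beta-adrenoceptor Gs so signal bypasses D1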
* = called active by the depositor. Cut-off read from the data, not from the text of the source, unless noted: active = inhibition above about 20% (passing the limit was not always enough); inactive = the rest.

How did O=S(=O)(c1cccs1)N1CCN(c2ncccn2)CC1 do in these assays?
FXIa inh mix: 1; Calb biofilm kill: 7; D1 allo mod: 1.7; HePTP inh: 1; FXIIa inh mix: 0; TNAP act mid DEA: 0.9

Results for O=C(Cn1cc2c(n1)CCCC2)NCCCN1CCCC1 ?
FXIa inh mix: 4; Calb biofilm kill: 13; D1 allo mod: -0.61; HePTP inh: 6; FXIIa inh mix: -1; TNAP act mid DEA: 0.8

How did O=C(CSc1nc(-c2ccccc2)cc(C(F)(F)F)n1)NCc1ccco1 do in these assays?
Calb biofilm kill: 3

How did c1ccc(Cn2c(NCc3ccco3)nc3ccccc32)cc1 do in these assays?
FXIa inh mix: -5; Calb biofilm kill: 5; D1 allo mod: 12*; HePTP inh: 4; FXIIa inh mix: -6; TNAP act mid DEA: 0.9; D1 PAM confirm: 14512*; D1 ag no DA: 1716; Isoprot counter: 3016

How did CCN(CC)c1nc(C#N)nc(N(CC)CC)n1 do in these assays?
FXIa inh mix: 4; D1 allo mod: 14*; HePTP inh: 14; FXIIa inh mix: 12; TNAP act mid DEA: 0.9; D1 PAM confirm: 15976*; D1 ag no DA: 1596; Isoprot counter: 3548*

What do the screens show for `N#CC1=C(N)N(c2ccccc2)C2=C(C(=O)CCC2)C1c1ccsc1` (stereo unspecified)?
FXIa inh mix: 2; Calb biofilm kill: 3; D1 allo mod: 8.3*; HePTP inh: -5; FXIIa inh mix: 2; TNAP act mid DEA: 0.9; D1 PAM confirm: 17976*; D1 ag no DA: 1976; Isoprot counter: 3340

What do the screens show for `COc1cc(C=C2C(=O)NC(=O)NC2=O)cc([N+](=O)[O-])c1O`?
HePTP inh: 2

What do the screens show for `O=C(/C=C/c1ccc(F)cc1)Nc1ccc(F)cc1`?
HePTP inh: 0

What do the screens show for `Cc1cc(/C=c2\sc3nc4ccccc4n3c2=O)c(C)n1C`?
HePTP inh: 0

Results for O=C1N=C(c2ccccc2)C(c2ccccc2)N1 (stereo unspecified) ?
FXIa inh mix: 3; D1 allo mod: 8.8*; HePTP inh: -1; FXIIa inh mix: 5; TNAP act mid DEA: 0.9; D1 PAM confirm: 22264*; D1 ag no DA: 20356*; Isoprot counter: 3332*

What do the screens show for `C=C(C)C1CC=C(C)/C(=N/NC(N)=O)C1` (stereo unspecified)?
HePTP inh: -6

What do the screens show for `O=C(NCCCN1CCOCC1)c1c(O)c2ccccc2[nH]c1=O`?
FXIa inh mix: -2; Calb biofilm kill: 11; HePTP inh: -3; FXIIa inh mix: -2; TNAP act mid DEA: 0.9

Results for FC(F)(F)c1cccc(-c2ccc(-c3csnn3)o2)c1 ?
FXIa inh mix: -7; Calb biofilm kill: 3; D1 allo mod: 24*; HePTP inh: 2; FXIIa inh mix: 1; TNAP act mid DEA: 0.9; D1 PAM confirm: 5424; D1 ag no DA: 1700; Isoprot counter: 2612

Results for Cc1nc2ccc(C(=O)O)cc2c2c1CC(C)O2 (stereo unspecified) ?
HePTP inh: 6

How did CN(C)c1ccc(-c2nn3c(-c4ccccc4Cl)nnc3s2)cc1 do in these assays?
FXIa inh mix: -9; Calb biofilm kill: 8; D1 allo mod: 0.59; FXIIa inh mix: -7; TNAP act mid DEA: 1

Results for Cc1ccc(-c2nnc3sc(-c4ccncc4)nn23)cc1 ?
FXIa inh mix: 5; Calb biofilm kill: 7; D1 allo mod: 2.5; HePTP inh: 13; FXIIa inh mix: 1; TNAP act mid DEA: 0.9

What do the screens show for `Nc1nc(CN2CCN(c3ccccc3)CC2)nc(N2CCCc3ccccc32)n1`?
FXIa inh mix: 12; Calb biofilm kill: 3; D1 allo mod: 4*; HePTP inh: 11; FXIIa inh mix: 4; TNAP act mid DEA: 1; D1 PAM confirm: 8864*; D1 ag no DA: 1484; Isoprot counter: 3120

Results for CCOC(=O)c1[nH]cnc1C(=O)Nc1ccncc1 ?
FXIa inh mix: -29; Calb biofilm kill: 3; D1 allo mod: 13*; HePTP inh: 4; FXIIa inh mix: 12; TNAP act mid DEA: 1; D1 PAM confirm: 14788*; D1 ag no DA: 1588; Isoprot counter: 3840*

Results for C/C(=N\Nc1nc(-c2ccc(C)cc2)nc2ccccc12)c1ccc(N)cc1 ?
HePTP inh: -1

What do the screens show for `CCOC(=O)c1cc(-c2ccc(C)o2)nn1CCC#N`?
FXIa inh mix: 6; Calb biofilm kill: 4; D1 allo mod: 5.6*; HePTP inh: 2; FXIIa inh mix: -1; TNAP act mid DEA: 0.9; D1 PAM confirm: 19640*; D1 ag no DA: 1728; Isoprot counter: 3844*

Results for Cc1cc(NC(=O)COc2nnc(-c3ccccc3)c3ccccc23)no1 ?
FXIa inh mix: 0; Calb biofilm kill: 2; D1 allo mod: 5.5*; HePTP inh: 3; FXIIa inh mix: -1; TNAP act mid DEA: 1; D1 PAM confirm: 6684*; D1 ag no DA: 1432; Isoprot counter: 2480

Results for O=C(Nc1ccc(NC(=O)c2cc3ccccc3o2)cc1)c1ccc(Br)cc1 ?
HePTP inh: -11

Results for CCCN1C2=NS(=O)(=O)CCN2c2ccccc21 ?
FXIa inh mix: -3; Calb biofilm kill: 3; D1 allo mod: 8.4*; HePTP inh: -8; FXIIa inh mix: -1; TNAP act mid DEA: 1; D1 PAM confirm: 20272*; D1 ag no DA: 2056; Isoprot counter: 4132*

What do the screens show for `COC(=O)Nc1ccc2c(c1)N(C(=O)CCN1CCOCC1)c1ccccc1S2`?
FXIa inh mix: 5; Calb biofilm kill: 9; D1 allo mod: 4.3*; HePTP inh: 8; FXIIa inh mix: 2; TNAP act mid DEA: 1; D1 PAM confirm: 8120*; D1 ag no DA: 1920; Isoprot counter: 3060

Results for CSc1oc(-c2ccco2)nc1S(=O)(=O)c1ccc(F)cc1 ?
FXIa inh mix: 2; Calb biofilm kill: -1; D1 allo mod: 3.4*; HePTP inh: -3; FXIIa inh mix: 11; TNAP act mid DEA: 1; D1 PAM confirm: 11924*; D1 ag no DA: 1676; Isoprot counter: 2912

What do the screens show for `OCCNc1nc(-c2cccnc2)nc2ccccc12`?
Calb biofilm kill: -1; HePTP inh: 11; TNAP act mid DEA: 1

High-throughput results deposited in PubChem BioAssay by several laboratories.
